This passage reports growth results from PubChem BioAssay (NCI).

Some test systems named below: DU-145 prostate; K-562 leukemia; MALME-3M melanoma; MDA-MB-231 breast; RXF 393 renal; SF-268 CNS; SF-295 CNS; SF-539 CNS; UACC-257 melanoma; M14 melanoma.
Assay in all cases: NCI-60 one-dose screen, 48 h (100 = growth as untreated, 0 = no growth, -100 = all killed)
What all share (conditions): 10 µM unless noted

The panel holds about 83,000 compounds, 20% with a hit somewhere; the sample as a whole holds those more often.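 Method: cells in 96-well plates; compound added at one concentration; 48 h incubation; percent growth measured; values under 10 scored active.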 Values without a mark were called inactive. Activity calls are given as the source filed them.

Turning to `Cc1ccc(-c2nc3nc(-c4ccccc4)nc(N4CCCNCC4)c3o2)cc1`, the growth with DU-145 prostate is -25.5% (active); in the experiment on K-562 leukemia it was -76.4% (active); with MALME-3M melanoma, -85.5% (active); with MDA-MB-231 breast, -86.9% (active); in the experiment on RXF 393 renal, -73.2% (active); with SF-268 CNS, -26.3% (active). Moreover, the growth is -87.3% (active) in the experiment with SF-295 CNS, -88.5% (active) in the experiment with SF-539 CNS, 4.04% (active) with UACC-257 melanoma and -93.9% (active) in the experiment with M14 melanoma.
Consider `O=C1C(N2CCOCC2)=C(I)C(=O)c2ncccc21`, for which the growth with DU-145 prostate is 84.8%; in the experiment with K-562 leukemia it was 4.52% (active); in the experiment on MALME-3M melanoma, 87.3%; with MDA-MB-231 breast, 87.1%; with RXF 393 renal, 72.6%; in the experiment on SF-268 CNS, 71.5%. The growth is 97.3% in the experiment on SF-295 CNS, 82.7% with SF-539 CNS, 85% with UACC-257 melanoma and 87.1% with M14 melanoma.
For the compound `CCn1cc(C(=O)NN=C2CCCC2)c(=O)c2ccc(C)nc21`, the growth in the experiment with DU-145 prostate was 109%; in the experiment on K-562 leukemia, 93.1%; with MALME-3M melanoma, 91.8%; in the experiment on MDA-MB-231 breast, 93.3%; in the experiment with RXF 393 renal, 103%; with SF-268 CNS, 93.4%. Besides, the growth in the experiment on SF-295 CNS is 92.8%; with SF-539 CNS, 96.2%; in the experiment with UACC-257 melanoma, 90.1%; in the experiment on M14 melanoma, 102%.
In the case of `COc1ccc(-c2ccccc2)cc1-c1c(Nc2cc(Cl)cc(Cl)c2O)c(=O)c1=O`, the growth was 20.5% in the experiment with DU-145 prostate; 13.5% in the experiment with K-562 leukemia; -19.4% (active) with MALME-3M melanoma; 15% in the experiment on MDA-MB-231 breast; -13% (active) in the experiment with RXF 393 renal; 18.3% in the experiment on SF-268 CNS. Moreover, the growth in the experiment with SF-295 CNS is -6.58% (active); in the experiment with SF-539 CNS, 12.7%; with UACC-257 melanoma it was 2.86% (active); in the experiment with M14 melanoma, 24.6%.
With `C=C(CNCCO)[C@@H]1CC[C@]2(CO)CC[C@]3(C)[C@H](CC[C@@H]4[C@@]5(C)CCC(NCCc6ccc(O)cc6)C(C)(C)[C@@H]5CC[C@]43C)[C@@H]12` (stereo not given in full), the growth is -84.1% (active) with DU-145 prostate; -57.3% (active) in the experiment with K-562 leukemia; -86.8% (active) in the experiment with MALME-3M melanoma; -80% (active) with MDA-MB-231 breast; -85.7% (active) with RXF 393 renal; -74.8% (active) in the experiment on SF-268 CNS. In addition, the growth was -85.4% (active) with SF-295 CNS, -93.6% (active) in the experiment on SF-539 CNS, -86.3% (active) in the experiment with UACC-257 melanoma and -91.6% (active) with M14 melanoma.
`COc1ccc(S(=O)(=O)Nc2cc(Sc3cccc4cccnc34)c(O)c3ccccc23)cc1`: the growth was 19.5% in the experiment on DU-145 prostate; -7.46% (active) in the experiment on K-562 leukemia; 6.25% (active) in the experiment on MALME-3M melanoma; 25% in the experiment on MDA-MB-231 breast; 18.8% in the experiment on RXF 393 renal; 11.3% in the experiment with SF-268 CNS. Moreover, the growth in the experiment on SF-295 CNS is 22.3%; with SF-539 CNS, -6.48% (active); in the experiment on UACC-257 melanoma, -17% (active); in the experiment on M14 melanoma it was -13.4% (active).
Turning to `COc1ccc(-c2c[nH]c(C(=O)O)c2-c2cc(OC)c(OC)c(OC)c2)cc1`, the growth with DU-145 prostate is 49%; in the experiment with K-562 leukemia it was 11.7%; in the experiment on MALME-3M melanoma it was 33.7%; in the experiment with MDA-MB-231 breast, 57.7%; with RXF 393 renal, -3.91% (active); in the experiment on SF-268 CNS, 64.9%. In addition, the growth with SF-295 CNS was 23.6%; in the experiment with SF-539 CNS, 2.29% (active); in the experiment on UACC-257 melanoma, 78.8%; in the experiment on M14 melanoma, 45.7%.
Turning to `C=C(CN1CC=CCC1)[C@@H]1CC[C@]2(COC(C)=O)CC[C@]3(C)[C@H](CC[C@@H]4[C@@]5(C)CC[C@H](O)C(C)(C)[C@@H]5CC[C@]43C)[C@@H]12`, the growth with DU-145 prostate is 102%; in the experiment on K-562 leukemia it was 91.7%; in the experiment on MALME-3M melanoma it was 113%; with MDA-MB-231 breast, 112%; in the experiment with RXF 393 renal it was 109%; in the experiment on SF-268 CNS, 106%. Moreover, the growth in the experiment on SF-295 CNS was 105%; with SF-539 CNS it was 96.8%; with UACC-257 melanoma it was 99.4%; in the experiment with M14 melanoma it was 97.4%.
As to `CC(=NCc1ccccc1)c1ccc(O)cc1O`, the growth is 112% in the experiment with DU-145 prostate; 96.6% in the experiment on K-562 leukemia; 93.8% in the experiment with MALME-3M melanoma; 96.9% with MDA-MB-231 breast; 122% in the experiment with RXF 393 renal; 101% in the experiment on SF-268 CNS. Further, the growth is 123% in the experiment with SF-295 CNS, 97.8% with SF-539 CNS, 88.1% in the experiment with UACC-257 melanoma and 104% in the experiment with M14 melanoma.
As to `COc1ccc(Nc2ncnc3ccc(-c4cncc(NS(C)(=O)=O)c4)cc23)cc1Cl`, the growth was 46.9% with DU-145 prostate; 28.1% in the experiment on K-562 leukemia; 36.2% in the experiment with MALME-3M melanoma; 21.6% in the experiment on MDA-MB-231 breast; 26.8% in the experiment with RXF 393 renal; 24.9% in the experiment on SF-268 CNS. Also, the growth in the experiment on SF-295 CNS was 55.8%; with SF-539 CNS, 18.9%; with UACC-257 melanoma, 37%; with M14 melanoma, 51.5%.
Regarding `Cc1n(Cc2ccc3ccccc3c2)c(Cl)c(Cl)[n+]1Cc1ccc2ccccc2c1`, the growth is 48.3% in the experiment with DU-145 prostate; 9.4% (active) with K-562 leukemia; -0.456% (active) in the experiment with MALME-3M melanoma; 10.6% in the experiment on MDA-MB-231 breast; 43.3% with RXF 393 renal; 34.9% in the experiment on SF-268 CNS. For the same compound, the growth in the experiment on SF-295 CNS is 67.8%; in the experiment on SF-539 CNS, 54.4%; in the experiment on UACC-257 melanoma it was -13.6% (active); with M14 melanoma, 10.9%.
Take `N#Cc1ccccc1OCC(=O)Nc1nc2c(s1)COc1ccccc1-2`: the growth in the experiment with DU-145 prostate is 114%; in the experiment with K-562 leukemia, 104%; in the experiment with MALME-3M melanoma it was 107%; with MDA-MB-231 breast, 102%; in the experiment with RXF 393 renal, 101%; in the experiment with SF-268 CNS, 104%. For the same compound, the growth was 79.5% with SF-295 CNS, 101% with SF-539 CNS, 112% with UACC-257 melanoma and 105% with M14 melanoma.
As for `COc1cc(-c2nc3occn3c2-c2ccnc(NCCCNS(=O)(=O)c3ccc(O)cc3)n2)ccc1F`, the growth in the experiment with DU-145 prostate was 110%; in the experiment with K-562 leukemia, 80.6%; in the experiment on MALME-3M melanoma, -7.42% (active); in the experiment with MDA-MB-231 breast, 67.1%; in the experiment on RXF 393 renal, 105%; with SF-268 CNS, 110%. For the same compound, the growth in the experiment with SF-295 CNS was 91.6%; with SF-539 CNS, 110%; in the experiment with UACC-257 melanoma it was 54.4%; in the experiment with M14 melanoma, 26.2%.
